Compound activity as filed in PubChem.
Sampled rows, rich in hits. Any-hit rate of the full collection: about 2.5%.
GAA850 FXN act = FXN promoter activators, primary screen, cell-based, luciferase luminescence, HEK293 lucGAA850. HEK293 lucGAA850 FXN promoter luciferase reporter, 24 h; percent of 10 µM SAHA response. activation, % at 6 µM. 360,000 compounds, 0.56% hits. AID 540364, 2011;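 active = activation above the average of all compounds screened plus 3 SD, cutoff fixed separately per campaign, cut at about 7.5% in these data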;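 note: 0% = DMSO wells and 100% = 10 µM SAHA wells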
EWS-Fli block = EWS/Fli-driven NR0B1 reporter inhibitors, primary screen, A673 cells, NR0B1 luciferase, luminescence, MLPCN library. viability-normalised. inhibition, % at 12.6 µM. 350,000 compounds, 0.67% hits. AID 651661, 2012;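 active = mean inhibition of at least 50% after viability correction, with every replicate also passing that limit; inconclusive = mean reaches 50% but only one of two replicates passes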;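 note: firefly luciferase signal divided by Alamar Blue viability fluorescence both relative to DMSO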
PAX8 reporter = inhibitors of PAX8-driven TPO luciferase reporter, primary screen, RMG-I cells, single concentration | SteadyGlo, 24 h | inhibition, % at 12.6 µM | 360,000 compounds, 1.2% hits;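 active = mean replicate inhibition at least 60% with every replicate also reaching 60%; inconclusive = only one of the two criteria is met; inactive = mean below 60% and not all replicates reaching 60%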;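 note: luciferase light reporting Pax8 driven TPO promoter activity; plate controls were median of neutral control wells for no effect and mitoxantrone controls for full effect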
HIV Env fusion = inhibitors of HIV-1 Env-driven cell-cell fusion, primary screen, HeLa-JRFL effector, CEM21 target cells, luciferase; AID 651610, 2012; 360,000 compounds, 1.1% hits; inhibition, % at 12.3 µM;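 active = mean replicate inhibition score of at least 50 and every replicate individually at or above 50; inconclusive = only one of the two criteria met; inactive = mean below 50 and not all replicates reaching 50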;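 note: 0% = plate neutral controls and 100% = maraviroc near 300 nM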
F508del corr = F508del CFTR correction, initial screen, CFBE line, single point. CFBE cells, YFP halide quenching; stimulated with forskolin plus potentiator P3; % fluorescence drop versus neutral controls. activity (quench increase), % at 7.58 µM. 350,000 compounds, 0.36% hits. AID 720511, 2013;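 active = mean added fluorescence quench of at least 8% versus neutral control, with both replicates also reaching 8%; inconclusive = only one of the mean or replicate conditions met; inactive = mean below 8% and not both replicates reaching 8%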;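 note: cells transiently co-express mutant CFTR-F508del with the halide-sensitive YFP; corrector assay measuring rescue of mutant channel to the surface after 24 h compound exposure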
Starred values were filed as active, the others as inactive; ? = inconclusive; / = no result shown; [ ] = remark or other dose.

SMILES	GAA850 FXN act	EWS-Fli block	PAX8 reporter	HIV Env fusion	F508del corr
O=[N+]([O-])c1ccc(Cl)c(C2Nc3cccc4cccc(c34)N2)c1	-1	/	-5	58*	/
O=c1c(Cl)c(Nc2cccc(Cl)c2)cnn1-c1nc2ccccc2s1	-4	/	-121	-119	/
COCCn1c(C)cc(C2=NNC(=Nc3ccc(Cl)cc3Cl)SC2)c1C	2	/	/	-83	/
N#CC1=C(N)Oc2c(ccc3cccnc23)C1c1ccccc1 (stereo not drawn)	-3	59*	26	13	17*
COc1ccc(-c2c[n+]3c(n2-c2ccc(C)cc2)CCCCC3)cc1	-6	24	99*	11	2
CO[C@@H]1CN(C)C(=O)c2cc(NC(=O)c3ccno3)ccc2OC[C@@H](C)N(S(C)(=O)=O)C[C@H]1C	/	5	-2	-103[16.7 µM]	3
COc1ccc(-c2ncncc2-c2ccc(Cl)cc2)c(O)c1	0	8	0	56*	-1
COc1ccc(S(=O)(=O)NC2CCCC2)cc1Cl	-3	/	-9	-6	-2
COc1ccc(S(=O)(=O)N2CCCCN3[C@H](CO)[C@H](c4ccc(C#CCC(C)C)cc4)[C@@H]3C2)cc1	/	9	26	/	2
CC(C)(C)c1cc(CCC(=O)NCCc2ccccn2)cc(C(C)(C)C)c1O	1	4	3	27	-2
Cc1c(C(=O)NC(=S)Nc2ccccc2N2CCCC2)cccc1[N+](=O)[O-]	3	77*	14	-30	/
O=C(Nc1ccccc1)c1nc[nH]c1C(=O)NCCCCCCNC(=O)c1[nH]cnc1C(=O)Nc1ccccc1	1	20	-5	57*	3
CC(C)(C)OC(=O)NCc1ccc(CNC(=O)c2nc[nH]c2C(=O)NCc2ccc(CNC(=O)OC(C)(C)C)cc2)cc1	1	4	55	15	0
C[C@@H]1CCCCO[C@H](CN(C)C(=O)Nc2ccc(C(F)(F)F)cc2)[C@@H](C)CN([C@@H](C)CO)C(=O)c2cc(NC(=O)Nc3ccccc3)ccc2O1	/	-11	93*	20[16.7 µM]	-4
O=C(c1cc2sccc2n1Cc1ccc(F)cc1)N1CCN(c2nc3ccccc3s2)CC1	-3	/	1	87*	/
O=C(Nc1ccccc1N1CCOCC1)c1ccc([N+](=O)[O-])o1	0	/	51	20	-5
CO[C@H]1CC[C@H]2CCN(C)C(=O)[C@H](C)[C@H](OC)CN(C)C(=O)c3cc(C#N)ccc3OC[C@@H]1O2	/	-2	-3	-10[16.7 µM]	3
Nc1nc(Nc2ccc(Cl)cc2)nc(NCc2ccco2)c1[N+](=O)[O-]	6	-27	-41	59*	2
C[C@@H]1CN([C@@H](C)CO)C(=O)c2cc(NC(=O)Cc3ccccc3)ccc2O[C@@H](C)CCCCO[C@@H]1CN(C)Cc1ccc(C(F)(F)F)cc1	/	8	97*	31[16.7 µM]	1
CC(C)c1ccc2c(c1)CCC1C(C)(CN)CCCC21C (stereo not drawn)	1	59*	41	7	0
COC(=O)C[C@@H]1C[C@@H]2c3cc(NS(=O)(=O)c4cccc(OC)c4)ccc3O[C@@H]2[C@@H](CO)O1	/	-1	2	2[16.7 µM]	1
Cc1nc(=S)c2c([nH]1)-c1ccccc1CC21CCCCC1	2	54*	-18	1	4
Cc1noc(C)c1S(=O)(=O)N(C)C[C@H]1OCCCC[C@H](C)Oc2ccc(NC(=O)Nc3ccccc3)cc2C(=O)N([C@@H](C)CO)C[C@@H]1C	/	9	-15	65*[16.7 µM]	1
CCN(C1CCCCC1)S(=O)(=O)c1ccc(S(=O)(=O)N(CC(=O)Nc2ccccc2)C2CC2)cc1	4	/	/	75*	/
Cc1cc(Oc2ccc(C#N)cc2)nc(NCc2ccccc2)n1	-1	/	19	61*	/
SMILES	GAA850 FXN act	EWS-Fli block	PAX8 reporter	HIV Env fusion	F508del corr
Cc1ccc(S(=O)(=O)Nc2ccc3c(c2)CC(=O)N([C@H](C)CO)C[C@H](C)[C@H](CN(C)S(=O)(=O)c2ccccc2)O3)cc1	/	4	8	80*[16.7 µM]	0
COc1cc(OC)cc(C(=O)NNC(=O)c2ccccn2)c1	2	8	28	37	2
O=C1OCC2=C1C(c1ccc(F)cc1)c1cc3c(cc1N2)OCO3 (stereo not drawn)	-1	67*	72*	-92	-2
COc1ccc(S(=O)(=O)N(C)C[C@@H]2Oc3c(NS(=O)(=O)c4ccc(Cl)cc4)cccc3C(=O)N([C@H](C)CO)C[C@H]2C)cc1	/	-5	-9	15[16.7 µM]	1
C[C@@H]1CN([C@@H](C)CO)C(=O)c2cc(NC(=O)C3CCCCC3)ccc2O[C@H]1CN(C)S(=O)(=O)c1cn(C)cn1	/	-5	-21	6[16.7 µM]	-1
COc1cc(OC)c2c(-c3cccc(-c4cccc(C)c4)c3)cc(=O)oc2c1	-4	54*	27	24	5
C[C@H](CO)N1C[C@H](C)[C@H](CN(C)Cc2ccccc2)OCCCC[C@H](C)Oc2ccc(NC(=O)Nc3ccccc3)cc2C1=O	/	-1	-5	75*[16.7 µM]	0
COc1ccc2c3c([nH]c2c1)[C@H](CO)N(C(=O)NC(C)C)CC31CCN(C(=O)NC(C)C)CC1	/	-18	/	7[16.7 µM]	1
C[C@@H]1CN([C@@H](C)CO)C(=O)c2cc(C#C[C@@H](C)O)cnc2O[C@H]1CN(C)C(=O)Cc1ccncc1	/	1	-25	-43[16.7 µM]	-2
Cc1ccc(/C=N/Nc2cn[nH]c(=O)n2)o1	4	-2	4	-30	2
O=C(NCC1CC1)[C@@H]1N[C@@H]2c3ccc(-c4ccccc4F)c(=O)n3C[C@@H]2[C@H]1CO	/	3	/	/	1
Cc1cc(N/N=C/c2ccc(O)cc2)c2cccc(C)c2n1	-1	48	13	-10	-13
O=C(Nc1ccccc1)N1CCc2scc[n+]2-c2ccccc21	0	4	112*	/	-2
CCOc1ccc(OCC)c(NC(=O)CN2CCN(c3cccc(C)c3)CC2)c1	-2	/	/	/	/
O=S(=O)(N[C@@H]1CC[C@H](CCn2cc(C3CC3)nn2)O[C@H]1CO)c1ccc(Cl)cc1	/	-4	-2	3[16.7 µM]	-3
O=C(c1cccc(S(=O)(=O)NCc2ccccc2)c1)N1CCCC1	0	13	-2	8	2
COc1ccc(S(=O)(=O)N(C)C[C@@H]2OCCCC[C@@H](C)Oc3ccc(NS(=O)(=O)c4ccc(Cl)cc4)cc3C(=O)N([C@@H](C)CO)C[C@H]2C)cc1	/	12	66*	/	0
O=C(NCCc1ccccc1)N1c2ccccc2Sc2ccccc21	0	/	11	60*	/
